# Compounds without any hit were thinned out: in the full panel of roughly 83,000, 20% have a hit.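 Step 1: grow cells in 96-well plates. Step 2: add test compound at a single concentration. Step 3: incubate 48 h. Step 4: record percent growth.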 Unmarked numbers belong to inactive results. Calls of active or inactive are those of the source. Rule for the calls: active = growth percent below 10; inactive = the rest.
# Columns and labels:
# Assay in all cases: NCI-60 one-dose screen, 48 h (100 = growth as untreated, 0 = no growth, -100 = all killed)
# HCT-15 colon = settings: 10 µM unless noted
# SNB-75 CNS = settings: 10 µM
# SNB-19 CNS = settings: 10 µM unless noted
# U251 CNS = settings: 10 µM unless noted
# PC-3 prostate = settings: 10 µM unless noted
# SK-MEL-5 melanoma = settings: 10 µM unless noted
# UACC-62 melanoma = settings: 10 µM unless noted
# LOX IMVI melanoma = settings: 10 µM unless noted
# SK-MEL-28 melanoma = settings: 10 µM unless noted
# SK-MEL-2 melanoma = settings: 10 µM unless noted
# EKVX NSCLC = settings: 10 µM unless noted
# SN12C renal = settings: 10 µM unless noted
# UO-31 renal = settings: 10 µM unless noted
# TK-10 renal = settings: 10 µM unless noted
# ACHN renal = settings: 10 µM unless noted
# CAKI-1 renal = settings: 10 µM unless noted
# A498 renal = settings: 10 µM unless noted
# CCRF-CEM leukemia = settings: 10 µM unless noted
# MOLT-4 leukemia = settings: 10 µM unless noted
# HT29 colon = settings: 10 µM unless noted
SMILES,growth (HCT-15 colon) [%],growth (SNB-75 CNS) [%],growth (SNB-19 CNS) [%],growth (U251 CNS) [%],growth (PC-3 prostate),growth (SK-MEL-5 melanoma),growth (UACC-62 melanoma),growth (LOX IMVI melanoma),growth (SK-MEL-28 melanoma) [%],growth (SK-MEL-2 melanoma),growth (EKVX NSCLC) [%],growth (SN12C renal) [%],growth (UO-31 renal),growth (TK-10 renal) [%],growth (ACHN renal) [%],growth (CAKI-1 renal),growth (A498 renal) [%],growth (CCRF-CEM leukemia),growth (MOLT-4 leukemia) [%],growth (HT29 colon) [%]
COC(=O)c1cc2cc(-c3ccc(OC)cc3)cnc2[nH]1,11,62.5,42.4,12.6,7.32% (active),30.9%,23.8%,25.2%,56.1,8.37% (active),47,51.9,34.9%,38.9,44,-2.35% (active),28.1,22.3%,22.8,–
N#C/C(=C1C=C/C(=N/O)C(Cl)=C/1)c1ccc(Cl)cc1,83,89,93.6,46.4,22.2%,93.5%,58.3%,7.65% (active),101,95.1%,93.6,66.6,44.9%,51.2,67.3,34%,88.1,7.1% (active),65.9,–
OCCCCCCNc1ncnc2cc(Cl)ccc12,101,–,–,96.8,80.7%,94.1%,102%,88.1%,116,100%,105,99.9,69.7%,94.1,102,90.3%,104,78.2%,84.5,99
COc1cccc(-c2nc3sccn3c2-c2ccnc(NCCCNS(=O)(=O)c3ccc(F)cc3)c2)c1,19.4,–,62.3,–,9.93% (active),-39.3% (active),-38.3% (active),23.1%,–,21.2%,36.5,29.9,6.81% (active),80.4,22.6,23.9%,48.7,10.6%,10.9,44.4
C[n+]1c(/C=C/c2c(O)ccc3ccccc23)ccc2ccccc21,21.6,49.9,41.7,17.3,25.4%,36%,44.6%,-65.1% (active),66.6,29.4%,44.8,32.4,22.2%,49.1,31.6,35.1%,52.9,10.2%,–,–
CC(=O)Oc1cccc(S(=O)(=O)n2cc(C(=O)C(=O)Nc3ccncc3)c3ccccc32)c1,80.1,–,92.9,–,81.4%,73.5%,70.8%,86.6%,104,–,51.4,85.1,75.3%,102,88,67.5%,63.3,–,90.9,86.1
C=C[C@@H]1C[C@@H]2Cc3cc(Cl)ccc3N1O2,97.7,93.3,113,89.7,94.9%,102%,96.5%,92.5%,103,107%,90.2,94.9,101%,101,104,88.7%,85.6,-61.3% (active),26.4,–
NC(=S)N/N=C1\CCCC(C(F)(F)F)C1 (configuration not stated),90.5,87.3,100,107,69.6%,116%,100%,78%,111,102%,84.7,85.1,64.8%,112,91.8,87.5%,128,45.5%,74.5,–
COc1ccc(/C=C/c2c(C(C)=O)c(C)nc3ccccc23)cc1,95.8,–,82.1,–,76.1%,33.3%,52.4%,96.6%,–,75.8%,81.7,85.6,65.1%,77.9,84.5,81.4%,72.8,77.7%,73.1,80.1
